Screening data deposited in PubChem by National Center for Advancing Translational Sciences (NCATS).
DT40 TDP1 CPT = DT40-hTDP1 cell growth loss with CPT; chicken DT40 Tdp1-/-;hTDP1 cells + 20 nM CPT, ATP luminescence, 48 h; Potency, µM (doses to about 46.2 µM), inactives show at the top dose activity change, negative = growth inhibition, usual class: inhibitors; 420,000 tested, 12% active; AID 686979; also: potency is read from the fitted curve at half-maximal effect; % is scaled to controls: 0 for no effect and ±100 for the full control effect; nearly all actives have a fitted effect of over 55% in size
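Chicken DT40 Tdp1-/- cells complemented with human TDP1, 400 cells/well, exposed to compounds plus 20 nM camptothecin for at least 48 h at 37 C; viability read as ATP content by CellTiter-Glo luminescence.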
IL-1B inflam inh = inhibitors of inflammasome signaling (IL-1 beta secretion) | activity change, % at 57.5 µM | 360,000 tested, 4.7% active | AID 743279 | THP-1 LPS/ATP IL-1B secretion, AlphaLISA, 16 h; active compounds read low; in the data active = activity change below about -50%; inconclusive = mostly about -30% to -49%; also: % is scaled to controls: 0 for no effect and ±100 for the full control effect
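Secreted IL-1B measured by AlphaLISA bead assay after 16 h compound exposure of THP-1 cells; compounds (final up to 57.5 uM) added 1 h before LPS (250 ng/mL) and ATP (1.25 mM) stimulation; lower signal means less secretion.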
TDP1 block = TDP1 (human) enzyme inhibition; Q9NUW8; recombinant TDP1, AlphaScreen DNA substrate cleavage; Potency, µM (highest dose often 130 µM), inactives show at the highest dose activity change, negative = inhibition, usual class: inhibitors; 350,000 tested, 0.28% active; also: potency is read from the fitted curve at half-maximal effect; % is scaled to controls: 0 for no effect and ±100 for the full control effect; nearly all actives have a fitted effect of over 40% in size
Target sequence (Q9NUW8 whole entry, looked up): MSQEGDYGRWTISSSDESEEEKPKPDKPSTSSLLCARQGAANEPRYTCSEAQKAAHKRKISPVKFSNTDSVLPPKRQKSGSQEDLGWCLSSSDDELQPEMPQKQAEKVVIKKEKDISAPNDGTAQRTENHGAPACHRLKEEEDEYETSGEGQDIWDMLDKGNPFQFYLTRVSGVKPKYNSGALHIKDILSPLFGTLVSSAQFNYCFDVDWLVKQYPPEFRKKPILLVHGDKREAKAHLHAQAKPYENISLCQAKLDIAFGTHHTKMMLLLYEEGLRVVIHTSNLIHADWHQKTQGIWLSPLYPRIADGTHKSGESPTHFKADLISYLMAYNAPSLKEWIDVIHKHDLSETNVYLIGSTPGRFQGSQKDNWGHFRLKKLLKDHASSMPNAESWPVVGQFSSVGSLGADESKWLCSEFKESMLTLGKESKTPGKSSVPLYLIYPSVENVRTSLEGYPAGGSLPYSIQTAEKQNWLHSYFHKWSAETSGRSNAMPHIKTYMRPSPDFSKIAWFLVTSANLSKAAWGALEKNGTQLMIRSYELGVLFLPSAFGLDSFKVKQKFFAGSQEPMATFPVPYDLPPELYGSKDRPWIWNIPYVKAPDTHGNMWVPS
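Tdp1 1 nM final; 15 min RT w/ cpd; substrate 15 nM, 5 min; beads 10 ug/ml, 10 min; AlphaScreen read. Neg ctrl: no enzyme.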
TDP1 cell noCPT = qHTS for Inhibitors of human tyrosyl-DNA phosphodiesterase 1 (TDP1): qHTS in cells in absence of CPT. Potency, µM (doses to about 46.2 µM), inactives show top-dose activity change, negative = growth inhibition, most hits filed as inhibitors. DT40 Tdp1-/- hTDP1 cells, no CPT, ATP luminescence, 48 h. 420,000 tested, 15% active; also: potency is read from the fitted curve at half-maximal effect; % is scaled to controls: 0 for no effect and ±100 for the full control effect; nearly all actives have a fitted effect of over 55% in size
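Luminescent ATP content (CellTiter-Glo) served as the growth readout. Knockout chicken DT40 cells expressing human TDP1 were exposed to compounds without camptothecin for a minimum 48 hr at 37 °C.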
TGFb SMAD3 inh = blocks TGF-b signaling; AID 588855; 410,000 tested, 1.2% active; HepG2 CAGA-GFP TGF-b/SMAD3 reporter, GFP fluorescence, 18 h; TGF-beta stimulated, 500 pg/mL final; Potency, µM (doses to about 46.1 µM), for inactives: at the top dose activity, negative = inhibition, usual class: inhibitors; also: potency is read from the fitted curve at half-maximal effect; % is scaled to controls: 0 for no effect and ±100 for the full control effect; nearly all actives have a fitted effect of over 65% in size
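Using HEPG2 CAGA-GFP reporter cells at 1000 cells/well, we pinned test compounds, stimulated with recombinant TGF-beta (500 pg/mL final) and measured total well GFP after 18 h.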
HepG2 tox = HepG2 cytotoxicity, counter-screen for TGF-b inhibitors | 410,000 tested, 0.76% active | AID 588856 | HepG2 CAGA-GFP viability, ATP luminescence, 18 h | Potency, µM (top dose mostly 46.1 µM), for inactives: at the highest dose activity change, negative = cytotoxicity, actives largely listed as cytotoxic; also: potency is read from the fitted curve at half-maximal effect
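CellTiter-Glo luminescence gave cytotoxicity after 18 hours at 37 degrees C. The cells were HepG2 CAGA-GFP in 1% FBS DMEM, stimulated with 500 pg/mL TGF-beta after compound addition. %Activity was normalised to no-cell wells (complete cell-killing) and DMSO (no toxicity), and curves were fitted and classified.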
* hit, by the source's call; ? = inconclusive; nt = not tested or not shown; [ ] = remark or other dose. Only some compounds are listed: those with a hit (about 19% of all), similar ones and a draw of the others. Unless noted, calls follow the shape of the dose curve; as a rule, active = well fitted curve in the direction sought with a large enough effect; inconclusive = small, poorly fitted or top-dose-only effect, or another doubt; inactive = no such curve, though single readings can be large; an effect the other way counts as inactive or inconclusive.

SMILES	DT40 TDP1 CPT	IL-1B inflam inh	TDP1 block	TDP1 cell noCPT	TGFb SMAD3 inh	HepG2 tox
Cc1sc2ncnc(SCC(=O)NC(=O)NCc3ccco3)c2c1C	-13%	5	45µM*	-10%	-23%	0%
COc1ccc(-c2nc(C)c(CCNC(=O)C(=O)Nc3c(C)cccc3C)s2)cc1OC	nt	nt	9%	nt	-6%	-4%
O=C(Nc1nc(-c2ccccc2)c(-c2ccccc2)o1)c1ccc(F)cc1	9.2µM*	10	12%	8.2µM*	-28%	-34%
O=c1c(-c2ccc(Cl)cc2)nc2cnc(N3CCOCC3)nc2n1C[C@H]1CCCO1	3%	nt	nt	10%	nt	nt
COc1ccccc1CNC(=O)Cn1c(=O)oc2cc(S(=O)(=O)NCc3ccccc3)ccc21	10µM*	nt	1%	18µM*	-18%	-18%
CN(C)c1ccc(CNC(=O)C2(C)Cc3c(-c4ccc5c(c4)OCO5)ccnc3O2)cc1 (stereo not given)	4.6µM*	0	nt	3.7µM*	-22%	-3%
Oc1ccc(/C=C/c2nc(-c3ccccc3O)n(-c3ccccc3)n2)cc1	?	-66*	7%	?	?	-100%
CCOC(=O)c1ccccc1NC(=O)N1CCn2c(C)ccc2C1CC (stereo not given)	23µM*	1	1%	?	1%	-19%
Cc1ccc(-n2nc(CN3CCOCC3)c(-c3ccccc3)c2N)cc1Cl	29µM*	-2	1%	21µM*	-13%	10%
CCNC(=O)c1ccc(CSc2nc3ccccc3s2)cc1	?	24	5%	?	-13%	-21%
COC(=O)c1c(Oc2ccc(C(C)=O)cc2)nnc(-c2ccccc2)c1-c1ccccc1	18µM*	nt	6%	?	?	-18%
Cc1ccc(/C=N/NC(=O)c2ccccn2)s1	?	-8	0%	?	2%	-31%
CCCCc1nc2c(c3c1C[C@H](C)OC3)CN(C(=O)c1cc(I)ccc1F)CC2	nt	nt	7%[12.3 µM]	nt	nt	nt
CC(=O)Nc1cccc(-c2ccnc3c2CC(C(=O)Nc2cccc(OC(F)(F)F)c2)O3)c1 (stereo not given)	?	9	nt	18µM*	?	-18%
CC(=O)Nc1ccc(S(=O)(=O)Nc2ccc(N3CCOCC3)cc2)cc1	-12%	-6	7%	-17%	-4%	1%
O=S(=O)(c1ccccc1S(=O)(=O)N1CCCCC1)N1CCCCC1	-30%	-18	-2%	-20%	13%	-65%
COc1cccc(OCC(O)CN2CCC(Cc3ccccc3)CC2)c1 (stereo not given)	?	?	5%	18µM*	-3%	-30%
COC(=O)c1ccccc1NC(=O)c1cn2c3c(ccc(Cl)c3c1=O)OC(C)C2 (stereo not given)	6%	nt	-4%	1%	0%	-6%
Cc1ccc(S(=O)(=O)N2CCN(C(=O)CCc3nc4ccccc4c(=O)[nH]3)CC2)c(C)c1	?	?	-5%[0.505 µM]	?	3%	5%
O=C(N/N=C/C(Br)=C\c1ccccc1)c1cccs1	15µM*	nt	9%	13µM*	?	-13%
